PubChem BioAssay (NCATS)
Values joined by “and” are separate entries in the source; they are usually repeats but may differ in a detail not shown here. Identical values can stand only once. Records with an inconclusive call do not appear. Where a call stands in place of a potency, no number is given. Some structures have more than one record in an assay (separate samples or runs), and their calls can disagree. Active and inactive are the calls of the source. Unless noted, calls follow the shape of the dose curve; as a rule, active = well fitted curve in the direction sought with a large enough effect; inconclusive = small, poorly fitted or top-dose-only effect, or another doubt; inactive = no such curve, though single readings can be large; an effect the other way counts as inactive or inconclusive.

Assays:
[1] = target: Cytochrome P450 1A2 (Homo sapiens) (UniProt P05177); test: p450-cyp1a2 (AID 410; calls by dose curve; also: potency is read from the fitted curve at half-maximal effect)
Method in brief: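 Inhibition was calculated relative to 57 uM furafylline (full inhibition). The reaction used human CYP1A2 at 20nM with Luciferin-ME at its Km, 100uM, driven by an NADPH-regenerating system for 60 min at room temperature.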

[2] = NFAT Signaling Pathway (AID 444; active = well fitted curve in either direction with a large enough effect, not every such curve was filed as active;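 also: carbachol stimulus at about its EC50 of 1 µM final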); conditions: Jurkat NFAT-bla M1, carbachol, beta-lactamase ratio, 5 h; at 17.2 µM (top of the series) unless noted
Method in brief: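 Jurkat cells with NFAT-driven β-lactamase reporter and co-expressed M1 receptor, stimulated with carbachol (final 1 uM, ~EC50), compound titration, 5 h at 37 °C. CCF4 loaded 1 h at RT; 460/530 nm ratio gave %activity and AC50.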

[3] = target: Glucocorticoid receptor (Homo sapiens) (UniProt P04150); test: GR-GFP Redistribution (AID 450;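 active = compounds whose dose series gives a full or clear partial fitted curve of increased nuclear translocation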; also: potency is read from the fitted curve at half-maximal effect)
[4] = target: Glucocorticoid receptor (Homo sapiens) (UniProt P04150); test: GR-EFC Redistribution (AID 451; calls by dose curve; also: potency is read from the fitted curve at half-maximal effect); conditions: CHO-K1 GR-EFC translocation, beta-gal luminescence, 2 h
Method in brief: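 CHO-K1 cells expressing nuclear EA and GR-ED fragments of b-gal; compounds titrated up to 46 uM final, 2 h at 37 C. GR nuclear translocation read as complemented b-gal luminescence after 1 h RT detection.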

[5] = target: Mitogen-activated protein kinase 10 (Mus musculus) (UniProt Q61831); test: JNK3 AlphaScreen Assay (AID 530; active = well fitted curve in either direction with a large enough effect, not every such curve was filed as active;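 also: kinase came from lysate of stimulated human HepG2 cells; signal reports phosphorylation of biotinylated GST-cJun 1-79 at Ser73 with 10 µM ATP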)
Method in brief: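 qHTS format: compounds tested as titrations against IL-1beta/TNF-alpha-activated HepG2 lysate JNK3 with biotin-GST-cJun substrate and 10 uM ATP at room temperature. Loss of anti-phospho-cJun AlphaScreen signal indicates inhibition.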

[6] = target: 3',5'-cyclic-AMP phosphodiesterase 4B (Homo sapiens) (UniProt Q07343); test: qHTS Assay for Inhibitors of PDE-IV (AID 607; active = well fitted activation curve with a large enough effect in the main read-out, with a control signal flat, not every such curve was filed as active)
Method in brief: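 The readout is membrane depolarisation from a cAMP-sensing CNG channel, detected with a potential dye at ex 535/em 590. Cells were HEK293-derived (endogenous PDE-IV) at 1000 cells/well, titrated up to 22.9 uM final.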

[7] = target: Guanine nucleotide-binding protein G(i) subunit alpha-1 (Homo sapiens) (UniProt P63096); test: qHTS Assay for Inhibitors of RGS12 GoLoco Motif Activity (Green Fluorophore) (AID 879);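 also: negative values mean loss of peptide binding seen as reduced polarization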
Method in brief: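 Fluorescence polarization assay: 50 nM Gαi1 with 10 nM FITC-labeled RGS12 GoLoco peptide in 10 mM Tris pH 7.5, 150 mM NaCl, 0.1 mM GDP, 0.05% NP40, 10 min at room temperature with compound.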

[8] = target: Cytochrome P450 3A4 (Homo sapiens) (UniProt P08684); test: qHTS Assay for Activators of Cytochrome P450 3A4 (AID 885); also: nearly all actives have a fitted effect of over 65% in size
Method in brief: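 Steps: enzyme/substrate mix dispensed; compound added, 10 min RT; NADPH regeneration solution added, 60 min RT; luciferin detection buffer stops reaction; 20 min later luminescence measured.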

[9] = target: Cytochrome P450 2D6 (Homo sapiens) (UniProt P10635); test: qHTS Assay for Inhibitors and Substrates of Cytochrome P450 2D6 (AID 891);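 also: luciferin methyl ether substrate demethylated by CYP2D6 with NADPH regeneration; nearly all actives have a fitted effect of over 60% in size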
Method in brief: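 Human CYP2D6 (5 nM) with 30 uM Luciferin-ME EGE (at Km) in 100 mM KPO4, compound preincubated 10 min, then NADPH regeneration system for 60 min at room temperature. Luciferin read by luminescence; normalized to 1.43 uM quinidine.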

[10] = qHTS Assay for Identification of Small Molecule Antagonists for Thrombopoietin (TPO) Signaling Pathway (AID 918); conditions: TPO-dependent cell signaling reporter, antagonist mode; also: potency is read from the fitted curve at half-maximal effect; nearly all actives have a fitted effect of over 60% in size
Method in brief: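 First, Ba/F3 reporter cells expressing human TPO receptor were held overnight without IL-3. Next, compound and 26 pM TPO were added. After 24 hrs incubation at 37 C, luciferase luminescence under the Glycoprotein IIb promoter was recorded.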

[11] = target: Pyruvate kinase (Leishmania mexicana) (UniProt Q27686); test: qHTS Validation Assay for Inhibitors of Leishmania Mexicana Pyruvate Kinase (AID 945)
Method in brief: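 Substrate mix (0.5 mM PEP, 0.1 mM ADP, 7 mM MgCl2, 50 mM KCl, pH 7.2 imidazole) received compound by pin tool, then 0.2 nM LmPYK E451W. After 1 h at room temperature, PKLight was added and luminescence measured.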

[12] = target: Pyruvate kinase PKM (Homo sapiens) (UniProt P14618); test: qHTS Assay for Activators of Human Muscle Pyruvate Kinase (AID 954; active = well fitted curve in the direction sought with a large enough effect, not every such curve was filed as active)
Method in brief: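 Reaction: 0.1 nM purified PKM2 with 0.5 mM phosphoenolpyruvate and 0.1 mM ADP, room temperature, 1 h. Readout: luciferase-based ATP luminescence after stop reagent. Activators judged against a 0.3 nM enzyme column.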

[13] = target: Alpha-galactosidase A (Homo sapiens) (UniProt P06280); test: Counterscreen for Glucocerebrosidase Inhibitors: qHTS Assay for Human alpha-Galactosidase at pH 4.5 (AID 992)
Method in brief: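 Concentration-response curves (0.7 nM to 77 uM final) were modeled with the Hill equation to give AC50. Reactions: 2 nM enzyme, 80 uM fluorogenic alpha-galactoside, pH 4.5 citric acid buffer, 20 min, room temperature.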

[14] = target: alpha-glucosidase (Oryza sativa, rice) (UniProt Q653V4); test: Counterscreen for Glucocerebrosidase Inhibitors: qHTS Assay for Rice alpha-Glucosidase at pH 5.0 (AID 997)
Method in brief: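 Rice alpha-glucosidase (4 nM final) with 400 uM 4-methylumbelliferyl-alpha-D-glucopyranoside in citrate buffer pH 5.0, 20 min at room temperature, stopped at pH 10; fluorescence 365/440 nm, compounds 0.7 nM–77 uM, AC50 from Hill fits.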

[15] = target: ATP-dependent 6-phosphofructokinase (Trypanosoma brucei brucei) (UniProt O15648); test: qHTS Assay to Find Inhibitors of T. brucei phosphofructokinase: hit validation (AID 492961);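 also: luminescence reports ADP formed as PFK phosphorylates fructose-6-phosphate with ATP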
Method in brief: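 Compounds titrated; %activity normalized to 0x and 1x enzyme controls, curve-fitted. Readout: ADP-Glo luminescence after 45 min room-temperature reaction of 1.25 nM PFK, 0.1 mM ATP, 0.5 mM F6P, pH 8.0.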

[16] = target: Ubiquitin carboxyl-terminal hydrolase 1 (Homo sapiens) (UniProt O94782); test: Inhibitors of USP1/UAF1: Pilot qHTS (AID 504865);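 also: rhodamine fluorescence freed from ubiquitin-rhodamine substrate followed over time; top concentration of the series differs between compounds; nearly all actives have a fitted effect of over 35% in size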
Method in brief: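 Deubiquitinase activity followed as kinetic rhodamine fluorescence release from 150 nM Ub-Rho. 1 nM USP1/UAF1 with compound, after 15 min room-temperature preincubation, in HEPES pH 7.8 buffer containing TCEP, EDTA, BSA and Tween-20.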

[17] = target: Luciferin 4-monooxygenase (Photinus pyralis) (UniProt P08659); test: Biochemical firefly luciferase enzyme assay for NPC (AID 624030);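 also: purified P. pyralis luciferase at 10 nM with luciferin and ATP substrate; nearly all actives have a fitted effect of over 70% in size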
Method in brief: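 Purified P. pyralis luciferase at 10 nM in 50 mM Tris Acetate (final), luminescence read within 5 minutes of enzyme addition to compounds. Activity normalised to PTC124 versus DMSO; concentration-response curves classed by r2, magnitude and activity.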

[18] = S16 Schwann cell PMP22 intronic element firefly luciferase assay (AID 624032); also: potency is read from the fitted curve at half-maximal effect; nearly all actives have a fitted effect of over 30% in size
Method in brief: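 Rat S16 Schwann cells stably carrying firefly luciferase driven by a PMP22 intronic element, in 10% FBS, treated 24 h at 37 C. ONE-Glo luminescence normalized to PTC124 control and DMSO (0%); curves classed by r2, magnitude and activity.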

[19] = qHTS profiling for inhibitors of Plasmodium falciparum proliferation (AID 504749); also: nearly all actives have a fitted effect of over 60% in size; conditions: P. falciparum in erythrocytes, SYBR Green DNA, 72 h; at 28.7 µM (top of the series); parasite line B
Method in brief: (§1)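 Readout was DNA-dye fluorescence from lysed cultures, ex 485/em 535 nm. Parasitized red cells had grown 72 h with compound; data scaled between 0.29 uM artemisinin and DMSO wells and corrected using vehicle-only plates.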

AS120 = test: as above; conditions: P. falciparum in erythrocytes, SYBR Green DNA, 72 h; series mostly up to 28.7 µM
Method in brief: as §1

ATS95 = test: as above; conditions: P. falciparum in erythrocytes, SYBR Green DNA, 72 h; series mostly up to 28.7 µM
Method in brief: as §1

CP185 = test: as above; conditions: P. falciparum in erythrocytes, SYBR Green DNA, 72 h; series mostly up to 28.7 µM
Method in brief: as §1

CP192 = test: as above; conditions: P. falciparum in erythrocytes, SYBR Green DNA, 72 h; series mostly up to 28.7 µM
Method in brief: as §1

CP201 = test: as above; conditions: P. falciparum in erythrocytes, SYBR Green DNA, 72 h; series mostly up to 28.7 µM
Method in brief: as §1

CP203 = test: as above; conditions: P. falciparum in erythrocytes, SYBR Green DNA, 72 h; series mostly up to 28.7 µM
Method in brief: as §1

CP211 = test: as above; conditions: P. falciparum in erythrocytes, SYBR Green DNA, 72 h; series mostly up to 28.7 µM
Method in brief: as §1

CP238 = test: as above; conditions: P. falciparum in erythrocytes, SYBR Green DNA, 72 h; series mostly up to 28.7 µM
Method in brief: as §1

Glucocorticoid receptor (Homo sapiens), sequence (P04150 whole entry, looked up, the tested form may be a part): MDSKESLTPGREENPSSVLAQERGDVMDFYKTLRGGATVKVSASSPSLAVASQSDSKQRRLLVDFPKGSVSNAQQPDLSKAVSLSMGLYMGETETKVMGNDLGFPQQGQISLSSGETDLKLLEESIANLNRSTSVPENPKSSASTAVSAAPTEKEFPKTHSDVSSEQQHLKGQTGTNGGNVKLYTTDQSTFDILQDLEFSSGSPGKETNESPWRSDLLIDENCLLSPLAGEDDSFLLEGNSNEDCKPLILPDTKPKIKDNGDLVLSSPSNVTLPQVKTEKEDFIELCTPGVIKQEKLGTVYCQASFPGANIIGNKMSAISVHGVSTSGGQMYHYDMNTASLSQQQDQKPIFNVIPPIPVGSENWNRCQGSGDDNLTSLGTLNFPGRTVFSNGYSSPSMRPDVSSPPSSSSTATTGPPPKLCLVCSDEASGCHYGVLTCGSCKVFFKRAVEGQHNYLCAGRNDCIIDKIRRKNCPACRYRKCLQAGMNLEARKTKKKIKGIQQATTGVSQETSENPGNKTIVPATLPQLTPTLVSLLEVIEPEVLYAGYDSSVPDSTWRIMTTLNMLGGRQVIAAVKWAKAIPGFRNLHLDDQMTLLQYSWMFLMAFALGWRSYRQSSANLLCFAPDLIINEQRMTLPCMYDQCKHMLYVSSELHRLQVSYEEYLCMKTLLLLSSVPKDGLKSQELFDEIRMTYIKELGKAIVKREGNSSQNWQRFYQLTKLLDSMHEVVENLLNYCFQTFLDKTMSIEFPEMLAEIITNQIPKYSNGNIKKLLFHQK
Cytochrome P450 1A2 (Homo sapiens), sequence (P05177 whole entry, looked up): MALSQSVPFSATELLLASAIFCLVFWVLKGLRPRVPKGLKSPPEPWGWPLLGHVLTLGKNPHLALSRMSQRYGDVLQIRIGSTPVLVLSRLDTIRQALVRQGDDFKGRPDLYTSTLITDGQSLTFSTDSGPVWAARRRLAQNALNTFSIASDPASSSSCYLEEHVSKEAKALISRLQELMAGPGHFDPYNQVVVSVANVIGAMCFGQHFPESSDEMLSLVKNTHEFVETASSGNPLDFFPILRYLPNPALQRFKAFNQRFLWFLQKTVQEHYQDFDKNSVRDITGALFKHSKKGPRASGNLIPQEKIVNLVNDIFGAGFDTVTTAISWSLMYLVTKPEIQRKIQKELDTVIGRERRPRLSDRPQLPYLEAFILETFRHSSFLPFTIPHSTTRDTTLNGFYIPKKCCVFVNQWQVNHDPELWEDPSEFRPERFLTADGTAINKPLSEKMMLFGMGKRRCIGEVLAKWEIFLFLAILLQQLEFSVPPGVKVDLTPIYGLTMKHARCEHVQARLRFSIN
3',5'-cyclic-AMP phosphodiesterase 4B (Homo sapiens), sequence (Q07343 whole entry, looked up): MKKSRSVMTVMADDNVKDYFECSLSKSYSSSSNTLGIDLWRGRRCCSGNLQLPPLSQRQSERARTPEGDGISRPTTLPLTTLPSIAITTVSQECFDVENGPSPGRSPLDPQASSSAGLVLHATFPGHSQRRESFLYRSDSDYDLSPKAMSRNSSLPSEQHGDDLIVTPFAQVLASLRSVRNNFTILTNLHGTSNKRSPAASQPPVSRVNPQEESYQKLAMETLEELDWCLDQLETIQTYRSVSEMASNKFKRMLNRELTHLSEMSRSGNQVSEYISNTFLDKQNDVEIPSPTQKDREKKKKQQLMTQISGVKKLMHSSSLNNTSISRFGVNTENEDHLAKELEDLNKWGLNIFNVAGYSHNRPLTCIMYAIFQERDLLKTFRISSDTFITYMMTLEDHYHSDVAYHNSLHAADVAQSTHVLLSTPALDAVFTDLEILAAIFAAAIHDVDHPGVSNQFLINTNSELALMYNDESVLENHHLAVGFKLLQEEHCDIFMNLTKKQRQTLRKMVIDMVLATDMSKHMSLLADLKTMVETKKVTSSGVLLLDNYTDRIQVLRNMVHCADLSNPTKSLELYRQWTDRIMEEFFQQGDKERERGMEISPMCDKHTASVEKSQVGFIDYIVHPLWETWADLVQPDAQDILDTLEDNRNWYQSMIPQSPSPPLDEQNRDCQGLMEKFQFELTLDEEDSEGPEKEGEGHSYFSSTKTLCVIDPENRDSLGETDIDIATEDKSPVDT
Cytochrome P450 3A4 (Homo sapiens), sequence (P08684 whole entry, looked up): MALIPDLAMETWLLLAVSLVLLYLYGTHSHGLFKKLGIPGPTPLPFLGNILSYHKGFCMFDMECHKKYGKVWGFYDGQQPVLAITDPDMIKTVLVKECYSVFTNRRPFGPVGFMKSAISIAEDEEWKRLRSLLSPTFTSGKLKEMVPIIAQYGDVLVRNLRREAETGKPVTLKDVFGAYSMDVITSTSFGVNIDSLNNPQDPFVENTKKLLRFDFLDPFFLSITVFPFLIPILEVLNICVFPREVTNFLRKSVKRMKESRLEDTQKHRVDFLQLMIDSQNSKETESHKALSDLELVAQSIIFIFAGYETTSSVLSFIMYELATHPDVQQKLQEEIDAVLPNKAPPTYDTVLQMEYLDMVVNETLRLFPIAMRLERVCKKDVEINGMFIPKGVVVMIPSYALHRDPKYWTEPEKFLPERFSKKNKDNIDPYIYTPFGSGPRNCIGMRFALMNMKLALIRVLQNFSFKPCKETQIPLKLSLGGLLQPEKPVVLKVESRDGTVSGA
Luciferin 4-monooxygenase (Photinus pyralis), sequence (P08659 whole entry, looked up): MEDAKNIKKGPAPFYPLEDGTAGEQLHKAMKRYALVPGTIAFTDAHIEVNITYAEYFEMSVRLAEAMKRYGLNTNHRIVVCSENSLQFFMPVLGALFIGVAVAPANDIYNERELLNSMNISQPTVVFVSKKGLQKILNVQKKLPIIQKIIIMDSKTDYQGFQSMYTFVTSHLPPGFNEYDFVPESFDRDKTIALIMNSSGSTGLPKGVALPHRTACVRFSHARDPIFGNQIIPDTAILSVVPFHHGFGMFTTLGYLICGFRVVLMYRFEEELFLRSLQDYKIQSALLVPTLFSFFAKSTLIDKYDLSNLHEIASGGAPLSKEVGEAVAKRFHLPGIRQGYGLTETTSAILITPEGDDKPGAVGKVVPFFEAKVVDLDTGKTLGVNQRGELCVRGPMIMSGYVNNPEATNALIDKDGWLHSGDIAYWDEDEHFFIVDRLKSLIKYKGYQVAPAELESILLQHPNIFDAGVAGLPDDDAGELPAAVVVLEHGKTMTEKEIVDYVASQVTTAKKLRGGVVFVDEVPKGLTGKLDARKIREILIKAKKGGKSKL
Ubiquitin carboxyl-terminal hydrolase 1 (Homo sapiens), sequence (O94782 whole entry, looked up): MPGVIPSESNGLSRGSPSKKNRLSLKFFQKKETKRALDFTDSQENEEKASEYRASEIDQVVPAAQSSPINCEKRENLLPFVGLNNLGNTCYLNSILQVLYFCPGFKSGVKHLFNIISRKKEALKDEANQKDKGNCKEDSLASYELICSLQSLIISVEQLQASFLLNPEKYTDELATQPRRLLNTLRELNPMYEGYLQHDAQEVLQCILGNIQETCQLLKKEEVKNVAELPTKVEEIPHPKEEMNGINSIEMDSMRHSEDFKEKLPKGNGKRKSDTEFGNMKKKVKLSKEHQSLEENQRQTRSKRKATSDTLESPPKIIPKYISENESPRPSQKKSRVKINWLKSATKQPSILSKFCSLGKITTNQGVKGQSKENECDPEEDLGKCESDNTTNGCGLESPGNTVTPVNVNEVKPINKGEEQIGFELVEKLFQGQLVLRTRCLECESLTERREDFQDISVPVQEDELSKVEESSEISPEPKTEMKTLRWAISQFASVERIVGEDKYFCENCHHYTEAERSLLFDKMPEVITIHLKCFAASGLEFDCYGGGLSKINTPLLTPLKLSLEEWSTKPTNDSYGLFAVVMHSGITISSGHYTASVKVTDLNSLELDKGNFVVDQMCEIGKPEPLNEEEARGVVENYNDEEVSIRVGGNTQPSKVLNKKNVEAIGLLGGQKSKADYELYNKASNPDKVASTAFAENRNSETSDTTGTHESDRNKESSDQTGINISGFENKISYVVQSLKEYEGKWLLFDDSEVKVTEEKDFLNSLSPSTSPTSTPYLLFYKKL
Alpha-galactosidase A (Homo sapiens), sequence (P06280 whole entry, looked up): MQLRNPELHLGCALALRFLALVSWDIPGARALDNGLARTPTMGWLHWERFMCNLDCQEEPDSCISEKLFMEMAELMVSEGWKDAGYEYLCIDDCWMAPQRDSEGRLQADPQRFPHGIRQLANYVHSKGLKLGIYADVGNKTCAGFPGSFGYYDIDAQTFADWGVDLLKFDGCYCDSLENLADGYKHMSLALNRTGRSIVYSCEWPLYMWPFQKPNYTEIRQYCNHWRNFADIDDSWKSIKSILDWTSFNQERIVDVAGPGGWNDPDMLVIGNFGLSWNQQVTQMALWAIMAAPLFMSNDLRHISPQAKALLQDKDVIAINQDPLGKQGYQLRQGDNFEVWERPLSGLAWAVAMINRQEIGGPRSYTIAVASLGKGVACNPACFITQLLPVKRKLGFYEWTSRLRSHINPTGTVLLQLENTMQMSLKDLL
Guanine nucleotide-binding protein G(i) subunit alpha-1 (Homo sapiens), sequence (P63096 whole entry, looked up): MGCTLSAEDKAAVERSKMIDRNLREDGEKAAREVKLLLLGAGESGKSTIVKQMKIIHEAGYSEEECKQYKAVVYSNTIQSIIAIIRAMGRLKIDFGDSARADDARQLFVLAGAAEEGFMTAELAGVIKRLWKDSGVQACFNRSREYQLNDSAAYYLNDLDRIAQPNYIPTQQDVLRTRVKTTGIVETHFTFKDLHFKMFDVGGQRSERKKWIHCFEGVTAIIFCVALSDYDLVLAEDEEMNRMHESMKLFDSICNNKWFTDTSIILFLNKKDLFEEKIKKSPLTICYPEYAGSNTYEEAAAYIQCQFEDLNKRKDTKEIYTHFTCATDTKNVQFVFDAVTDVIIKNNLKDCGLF

C=C1C(=O)O[C@@H]2[C@@H]1CC/C(C)=C\CC[C@@]1(C)O[C@H]21
Potency [1]: inactive and 12.6 µM (active)
activity change, negative = inhibition [2]: -121% (active)
Potency [3]: > 46 µM (inactive) and > 20.6 µM (inactive)
Potency [4]: > 46 µM (inactive) and > 20.6 µM (inactive)
Potency [5]: inactive
Potency [6]: inactive
outcome [7]: inactive
Potency [8]: inactive
Potency [9]: inactive
Potency [10]: 10 µM (active)
Potency [11]: inactive
outcome [12]: inactive
outcome [13]: inactive
outcome [14]: inactive
Potency [15]: inactive
Potency [16]: inactive
Potency [17]: inactive
Potency [18]: 32.2 µM (active)
activity, negative = inhibition [19]: -27.2% (inactive)
Potency (AS120): inactive
Potency (ATS95): inactive
Potency (CP185): inactive
Potency (CP192): inactive
Potency (CP201): inactive
Potency (CP203): inactive
Potency (CP211): inactive
Potency (CP238): inactive
